Measured values published in PubChem BioAssay (NCI).
About 79,000 compounds went through this panel and 15% of them were active in at least one assay; those are over-represented in the sample as a whole. Cut-off read from the data, not from the text of the source: active = growth inhibition above about 70%; inactive = the rest.

Columns and labels:
[1] = NCI Yeast Anticancer Drug Screen. Data for the rad50 strain (AID 155);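 note: 0% = growth of vehicle-only cultures of the same strain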; conditions: S. cerevisiae rad50 strain growth inhibition; at 50.0 µM; stronger effect = higher value
In short: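 Genetically altered yeast (DNA repair pathway); compound treatment; growth inhibition vs vehicle ctrl.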

[2] = NCI Yeast Anticancer Drug Screen. Data for the mec2-1 strain (AID 157); conditions: S. cerevisiae mec2-1 strain, at 50.0 µM, stronger effect = higher value
In short: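 Strain: mec2-1 (DNA repair/cell cycle alteration). Compound exposure, then growth measured; inhibition expressed relative to vehicle.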

[3] = NCI Yeast Anticancer Drug Screen. Data for the sgs1 mgt1 strain (AID 161);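 note: 0% = growth of cultures given vehicle only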; conditions: S. cerevisiae sgs1 mgt1 strain, at 50.0 µM, stronger effect = higher value
In short: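 Test agents were incubated with a DNA-repair-mutant yeast strain. Growth was then read and compared against vehicle-treated controls.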

[4] = NCI Yeast Anticancer Drug Screen. Data for the cln2 rad14 strain (AID 165);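 note: 0% = growth equal to vehicle treated cultures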; conditions: S. cerevisiae cln2 rad14 strain, at 50.0 µM, stronger effect = higher value
In short: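 Compounds are applied to the cln2 rad14 yeast strain, and growth is then compared with that of vehicle-treated cultures to give inhibition.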

[5] = NCI Yeast Anticancer Drug Screen. Data for the bub3 strain (AID 167); conditions: S. cerevisiae bub3 mutant strain, at 50.0 µM, stronger effect = higher value
In short: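 Yeast carrying a defined mutation is treated with each compound, and growth is compared with that of vehicle-exposed cells to give inhibition.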

[6] = NCI Yeast Anticancer Drug Screen. Data for the mlh1 rad18 strain (AID 175); conditions: S. cerevisiae mlh1 rad18 strain growth inhibition; at 50.0 µM; stronger effect = higher value
In short: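 Read-out is yeast growth inhibition, calculated against vehicle-only controls. The compound was applied to a strain engineered with DNA damage repair alterations.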

Measured: growth inhibition

CN(C)c1ccc(-c2cc(C(=O)O)c3cc(I)ccc3n2)c(Cl)c1
inactive: [1] 45.9% | [2] 30.6% | [3] 36.5% | [4] 51.4% | [5] 46.1% | [6] 35.8%

C=C1C2CC3CCC2C(OC(=O)c2ccccc2C(=O)O)C13 (stereo unspecified)
inactive: [1] -0.45% | [2] -11.2% | [3] 1.4% | [4] 14.8% | [5] -2.2% | [6] -19.3%

O=C(O)CSc1nc2c(Cl)c(Cl)c(Cl)cc2[nH]1
inactive: [1] -11.7% | [2] -14.1% | [3] 2% | [4] 1.6% | [5] 13.2% | [6] -9.9%

COc1cccc(OC(=O)Nc2cccc(Cl)c2)c1
inactive: [1] 38.2% | [2] 38.4% | [3] 49.4% | [4] 38.8% | [5] 41.5% | [6] 51.6%

CCOC(=O)Nc1ccc(F)cc1F
inactive: [1] -62.1% | [2] -10.6% | [3] -2.75% | [4] -10.5% | [5] 8.65% | [6] 14.4%

Nc1nc(N)nc(CNc2c(Br)cc(Br)cc2Br)n1
inactive: [1] 12% | [2] 24.6% | [3] 16.5% | [4] -9.25% | [5] -10.2% | [6] 4.95%

Cc1cccc(NC(=O)Nc2ccccc2)n1
inactive: [1] 4.65% | [2] 0.9% | [3] 9.55% | [4] -71.5% | [5] -18.9% | [6] -10.1%

O=S1(=O)C(c2cccc(C(F)(F)F)c2)=C(O)c2cc3ccccc3nc21
inactive: [1] 47.9% | [2] 21% | [3] 49.2% | [4] 33.2% | [5] -4.6% | [6] 18.6%

CNc1ncnc2c(C3OC(CO)C(O)C3O)[nH]nc12 (stereo unspecified)
inactive: [1] 16% | [2] 10.8% | [3] 6.6% | [4] 20.8% | [5] -0.8% | [6] 13.4%

COc1cc(CNc2nc3ccccc3n2Cc2ccccc2)cc(CN2CCOCC2)c1O
inactive: [1] -4.4% | [2] 15.7% | [3] 3.7% | [4] 33.3% | [5] 9.55% | [6] 7.55%

COc1ccc2c(c1)N=C(NNC1=Nc3cc(OC)ccc3SC1)CS2
inactive: [1] -9.1% | [2] 3.15% | [3] 14.4% | [4] -14.9% | [5] -4.7% | [6] 3.9%

CCCCCCC(CC)C(N)=O (stereo unspecified)
inactive: [1] 9.1% | [2] 7.8% | [3] -4.1% | [4] -7.8% | [5] -8.15% | [6] -7.6%

CCOP(C)(=O)C(Cc1c[nH]c2ccccc12)C(=O)O (stereo unspecified)
inactive: [1] -20.7% | [2] -19.7% | [3] 9.9% | [4] 13% | [5] -12.8% | [6] -2.5%

CC(SCCNC(N)=O)C(N)=O (stereo unspecified)
inactive: [1] -16.1% | [2] -7.8% | [3] -6.6% | [4] -28.4% | [5] 7.25% | [6] -14.4%

O=c1[nH]nc(-c2ccccc2)n1/N=C\c1ccccc1
inactive: [1] -33.1% | [2] -10.3% | [3] -15.6% | [4] -26.1% | [5] 6.15% | [6] -26%

Oc1cccc2nc3cc(CN4CCOCC4)c(CN4CCOCC4)cc3nc12
inactive: [1] 8.35% | [2] -18.4% | [3] -1.05% | [4] 2.7% | [5] -26.1% | [6] -4%

NC(=O)C(CC(C(N)=O)C(N)=O)C(N)=O
inactive: [1] 7.5% | [2] 18.4% | [3] -8.45% | [4] -24.9% | [5] 7.7% | [6] -6.55%

CCOC(=O)CN(C=O)C(C)c1ccccc1 (stereo unspecified)
inactive: [1] 13.1% | [2] 18.4% | [3] 4.4% | [4] 3.7% | [5] 33.6% | [6] 20.9%

CC1(C)OC2C(COCc3ccccc3)=CC(n3ccc(=O)[nH]c3=O)C2O1 (stereo unspecified)
inactive: [1] -8.3% | [2] -16.8% | [3] 1.7% | [4] -0.7% | [5] 10.1% | [6] 14.3%

CC1S/C(=N\N=C\c2ccc(Cl)cc2)N=C1c1c(O)c2ccccc2oc1=O (stereo unspecified)
inactive: [1] 13.2% | [2] 52% | [3] 57.4% | [4] -7.5% | [5] 7.65% | [6] 45.9%

COc1ccc(/C=N/Nc2ccc(S(=O)(=O)O)cc2)cc1
inactive: [1] 5.45% | [2] -12.6% | [3] -18.7% | [4] -6.45% | [5] -21.2% | [6] 13.2%
